From PubChem BioAssay (NCATS) come the findings set out here.

A short description of experiment [1]: Primary qHTS for inhibitors of nuclear receptor binding SET domain protein 2 (NSD2) in an isogenic RCH-ACV NSD2 p.E1099K mutant (9B) (AID 1645876). Further: on the % scale 0 is the no-effect control and ±100 the full control effect; nearly all actives have a fitted effect of over 70% in size. On the technique in general: qHTS replaces the single test concentration by a dilution series.
Experiment [2] is described as follows: Primary qHTS for inhibitors of nuclear receptor binding SET domain protein 2 (NSD2) in an RCH-ACV wild type WT cells (2C) (AID 1645877). Further: on the % scale 0 is the no-effect control and ±100 the full control effect; nearly all actives have a fitted effect of over 70% in size.
Experiment [3] addresses Rap guanine nucleotide exchange factor 3 (Homo sapiens) (UniProt O95398). The experiment is described as follows: Confirmatory qHTS for antagonist of cAMP-regulated guanine nucleotide exchange factor 3 (EPAC1) (AID 1645880). Further: nearly all actives have a fitted effect of over 55% in size. Further: potency means the concentration at half of the fitted maximal effect. Put shortly: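 Released BODIPY-GDP fluoresces less than Rap1-bound BODIPY-GDP; the signal is followed at 480/540 nm at 5-min intervals over 30 min, after 5 min at room temperature. Reactions contain 100 nM EPAC1, 250 nM RAP1B-BODIPY-GDP and 50 uM GDP; results are normalized to ATA and DMSO.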

The target is the same in experiment [4]. The experiment is described as follows: Confirmatory qHTS for agonist of cAMP-regulated guanine nucleotide exchange factor 3 (EPAC1) (AID 1645881). Further: nearly all actives have a fitted effect of over 75% in size. Further: potency means the concentration at half of the fitted maximal effect.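 On activation: EPAC1 catalysed release of BODIPY-GDP from Rap1B seen as fluorescence loss; 100% = effect of cAMP agonist control.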
Experiment [5] deals with Rap guanine nucleotide exchange factor 4 (Homo sapiens) (UniProt Q8WZA2). The experiment can be described thus: Confirmatory qHTS for agonist of cAMP-regulated guanine nucleotide exchange factor 4 (EPAC2) (AID 1645884).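 Further: nucleotide exchange releases bodipy-GDP from Rap1 and this lowers its fluorescence; nearly all actives have a fitted effect of over 65% in size.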 Further: potency means the concentration at half of the fitted maximal effect. On activation: on the % scale 0 is the no-effect control and ±100 the full control effect.
For experiment [6] the target is unchanged. The experiment can be described thus: Confirmatory qHTS for antagonist of cAMP-regulated guanine nucleotide exchange factor 4 (EPAC2) (AID 1645885). Further: nearly all actives have a fitted effect of over 25% in size. Further: potency means the concentration at half of the fitted maximal effect. On activity change, negative = inhibition: on the % scale 0 is the no-effect control and ±100 the full control effect.
In experiment [7] the target is Catechol O-methyltransferase (Homo sapiens) (UniProt P21964). The experiment is described as follows: Confirmatory Screen for Target Class Profiling of Small Molecule Inhibitors of Methyltransferases (AID 1745852; calls by dose curve; further: potency means the concentration at half of the fitted maximal effect; on activity change, negative = inhibition: on the % scale 0 is the no-effect control and ±100 the full control effect). To be noted: MTase-Glo luminescence, SAH detection, recombinant enzyme; measured here: COMT max response; stronger effect = lower value.
Experiment [8] deals with Guanidinoacetate N-methyltransferase (Homo sapiens) (UniProt Q14353). The description is as above. To be noted: MTase-Glo luminescence, SAH detection, recombinant enzyme; activity change, negative = inhibition: at 57.3 µM (top of the series).
In experiment [9] the target is Nicotinamide N-methyltransferase (Homo sapiens) (UniProt P40261). The description is as above. To be noted: MTase-Glo luminescence, SAH detection, recombinant enzyme; measured here: NNMT max response; stronger effect = lower value.
Experiment [10] addresses Phenylethanolamine N-methyltransferase (Homo sapiens) (UniProt P11086). Described as above. As to conditions: MTase-Glo luminescence, SAH detection, recombinant enzyme; measured here: PNMT max response; stronger effect = lower value.
In experiment [11] the target is Rap guanine nucleotide exchange factor 3 (Homo sapiens) (UniProt O95398). The experiment can be described thus: Counterscreen qHTS for agonist of cAMP-regulated guanine nucleotide exchange factor 3 (EPAC1) (AID 1645889). Further: % of control where 0% means no effect; nearly all actives have a fitted effect of over 40% in size. Put shortly:
(§1)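 Rap1B–BODIPY-GDP (250 nM) with 50 uM GDP; compounds pin-transferred to 9.74 nM–152 uM final (activator) or from 7.32 nM upwards (inhibitor). Fluorescence Ex/Em 480/540 nm read at 5 and 30 min, then after adding cAMP or buffer, at room temperature.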
(Counterscreens check selectivity or assay interference.)

For experiment [12] the target is unchanged. The experiment is described as follows: Counterscreen qHTS for antagonist of cAMP-regulated guanine nucleotide exchange factor 3 (EPAC1) (AID 1645888). Further: % of control where 0% means no effect. Put shortly: as §1
Experiment [13] can be described thus: NCATS anti-infectives library activity on HEK293 viability as a counter-qHTS vs the C. elegans viability qHTS (AID 1745854). Further: on the % scale 0 is the no-effect control and ±100 the full control effect. Put shortly: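 CellTiter-Glo luminescence, read on a CCD imager, scored viability of HEK293 cells after 24 hr compound exposure at 37C. Library tested in several concentrations, 1:5 steps, up to 41.7 uM; digitonin served as control.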

Experiment [14] is described as follows: NCATS anti-infectives library activity on the primary C. elegans qHTS viability assay (AID 1745855; calls by dose curve; further: potency means the concentration at half of the fitted maximal effect). To be noted: C. elegans worm area imaging, day 7. The procedure, abridged:
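Titration-based screen in worms: eggs hatched overnight in M9, L1 larvae fed TOP10 capsules in S medium with compound, incubated 21 °C for 7 days; fluorescent objects gated by size and intensity at days 0, 3 and 7.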

Experiment [15] is described as follows: Viability counterscreen for antagonist of constitutive androstane receptor (CAR) against the NCATS DSHEA and TCM libraries (AID 1794837).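 Further: compound exposure lasted 24 h before viability reading; 0% is about no effect.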 The procedure, abridged:
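Counterscreen performed in a 1536-well qHTS format using HepG2-CYP2B6-hCAR cells; samples titrated in the presence of 48 uM CITCO, with viability measured fluorometrically (405/540 nm) after 24 h.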

Experiment [16] in a line: Viability counterscreen for agonist of constitutive androstane receptor (CAR) against the NCATS DSHEA and TCM libraries (AID 1794838).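 Further: HepG2 cells with CYP2B6 reporter and hCAR plus 0.75 µM PK11195 antagonist; cells exposed to compound for 24 h; 0% is about no effect.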 The procedure, abridged: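 Multiplexed counterscreen: after 24 h compound exposure with 0.75 uM PK11195, HepG2-CYP2B6-hCAR viability was quantified fluorimetrically (CellTiter-Fluor, 405/540 nm) prior to the ONE-Glo luciferase read.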
Experiment [17] is described as follows: HepG2 viability counterscreen (readout 2: ATP content) against the NCATS DSHEA and TCM libraries (AID 1794840).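 Further: HepG2 cells exposed to substances for about 24 h; 0% is about no effect.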 Put shortly: (§2)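 After HepG2 cells attach for ~4 h, substances are added and incubated ~24 h at 37C, 5% CO2. GF-AFC fluorescence then CellTiter-Glo luminescence give protease and ATP readouts.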
A short description of experiment [18]: HepG2 viability counterscreen (readout 1: protease activity) against the NCATS DSHEA and TCM libraries (AID 1794841).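 Further: cells exposed to compounds for about 24 h before the protease read; 0% is about no effect.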 Put shortly:
as §2

Results filed as inconclusive are left out. Calls of active or inactive are those of the source. Unless noted, the call rests on the fitted dose curve; in most records, active means well fitted curve in the direction sought with a large enough effect; inconclusive means small, poorly fitted or top-dose-only effect, or another doubt; inactive means no such curve, though single readings can be large; an effect the other way counts as inactive or inconclusive.

Sequence of Nicotinamide N-methyltransferase (Homo sapiens) (P40261 whole entry, looked up): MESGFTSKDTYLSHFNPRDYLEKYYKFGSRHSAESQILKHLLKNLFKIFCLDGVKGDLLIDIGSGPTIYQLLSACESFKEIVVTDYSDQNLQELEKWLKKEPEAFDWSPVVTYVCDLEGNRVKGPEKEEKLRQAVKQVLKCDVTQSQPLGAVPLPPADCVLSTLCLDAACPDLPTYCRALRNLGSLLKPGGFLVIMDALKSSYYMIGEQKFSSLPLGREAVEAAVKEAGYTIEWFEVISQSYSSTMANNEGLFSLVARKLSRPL
Sequence of Rap guanine nucleotide exchange factor 3 (Homo sapiens) (O95398 whole entry, looked up): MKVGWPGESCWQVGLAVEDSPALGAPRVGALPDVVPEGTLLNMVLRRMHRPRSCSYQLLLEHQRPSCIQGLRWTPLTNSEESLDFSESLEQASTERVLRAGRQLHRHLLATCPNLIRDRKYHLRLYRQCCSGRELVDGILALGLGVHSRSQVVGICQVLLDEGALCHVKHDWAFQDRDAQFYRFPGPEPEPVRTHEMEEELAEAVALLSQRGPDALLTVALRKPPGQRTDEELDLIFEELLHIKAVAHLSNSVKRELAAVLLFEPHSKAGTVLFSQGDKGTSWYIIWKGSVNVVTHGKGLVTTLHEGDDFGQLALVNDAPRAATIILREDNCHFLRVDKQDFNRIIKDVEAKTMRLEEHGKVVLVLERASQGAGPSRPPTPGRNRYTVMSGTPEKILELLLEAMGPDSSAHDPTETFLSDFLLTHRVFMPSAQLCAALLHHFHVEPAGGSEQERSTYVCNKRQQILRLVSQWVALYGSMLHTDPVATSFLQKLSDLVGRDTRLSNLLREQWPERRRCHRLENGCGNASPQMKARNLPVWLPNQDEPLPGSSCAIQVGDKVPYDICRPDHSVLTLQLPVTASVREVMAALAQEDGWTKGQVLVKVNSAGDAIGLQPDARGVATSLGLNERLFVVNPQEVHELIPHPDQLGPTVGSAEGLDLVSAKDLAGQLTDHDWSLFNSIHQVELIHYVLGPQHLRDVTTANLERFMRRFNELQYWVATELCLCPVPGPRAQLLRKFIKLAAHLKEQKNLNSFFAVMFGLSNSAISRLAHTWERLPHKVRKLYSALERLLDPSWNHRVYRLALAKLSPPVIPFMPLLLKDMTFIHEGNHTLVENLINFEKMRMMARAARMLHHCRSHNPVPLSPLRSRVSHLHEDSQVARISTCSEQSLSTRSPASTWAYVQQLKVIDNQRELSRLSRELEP
Sequence of Catechol O-methyltransferase (Homo sapiens) (P21964 whole entry, looked up): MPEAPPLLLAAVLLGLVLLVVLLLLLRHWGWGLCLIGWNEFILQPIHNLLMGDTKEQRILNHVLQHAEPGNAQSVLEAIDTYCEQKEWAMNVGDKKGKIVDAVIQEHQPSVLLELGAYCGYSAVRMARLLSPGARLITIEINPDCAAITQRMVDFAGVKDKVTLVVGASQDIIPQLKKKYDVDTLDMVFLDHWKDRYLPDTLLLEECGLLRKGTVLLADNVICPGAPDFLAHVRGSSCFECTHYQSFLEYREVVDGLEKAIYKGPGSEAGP
Sequence of Phenylethanolamine N-methyltransferase (Homo sapiens) (P11086 whole entry, looked up): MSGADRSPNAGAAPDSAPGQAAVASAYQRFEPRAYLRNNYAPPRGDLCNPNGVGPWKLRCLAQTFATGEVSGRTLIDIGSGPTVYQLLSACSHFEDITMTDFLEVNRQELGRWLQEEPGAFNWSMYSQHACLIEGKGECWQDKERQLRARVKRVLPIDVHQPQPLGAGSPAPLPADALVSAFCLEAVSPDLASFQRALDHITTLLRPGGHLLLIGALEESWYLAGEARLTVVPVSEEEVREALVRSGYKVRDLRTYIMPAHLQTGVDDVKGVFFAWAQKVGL
Sequence of Rap guanine nucleotide exchange factor 4 (Homo sapiens) (Q8WZA2 whole entry, looked up): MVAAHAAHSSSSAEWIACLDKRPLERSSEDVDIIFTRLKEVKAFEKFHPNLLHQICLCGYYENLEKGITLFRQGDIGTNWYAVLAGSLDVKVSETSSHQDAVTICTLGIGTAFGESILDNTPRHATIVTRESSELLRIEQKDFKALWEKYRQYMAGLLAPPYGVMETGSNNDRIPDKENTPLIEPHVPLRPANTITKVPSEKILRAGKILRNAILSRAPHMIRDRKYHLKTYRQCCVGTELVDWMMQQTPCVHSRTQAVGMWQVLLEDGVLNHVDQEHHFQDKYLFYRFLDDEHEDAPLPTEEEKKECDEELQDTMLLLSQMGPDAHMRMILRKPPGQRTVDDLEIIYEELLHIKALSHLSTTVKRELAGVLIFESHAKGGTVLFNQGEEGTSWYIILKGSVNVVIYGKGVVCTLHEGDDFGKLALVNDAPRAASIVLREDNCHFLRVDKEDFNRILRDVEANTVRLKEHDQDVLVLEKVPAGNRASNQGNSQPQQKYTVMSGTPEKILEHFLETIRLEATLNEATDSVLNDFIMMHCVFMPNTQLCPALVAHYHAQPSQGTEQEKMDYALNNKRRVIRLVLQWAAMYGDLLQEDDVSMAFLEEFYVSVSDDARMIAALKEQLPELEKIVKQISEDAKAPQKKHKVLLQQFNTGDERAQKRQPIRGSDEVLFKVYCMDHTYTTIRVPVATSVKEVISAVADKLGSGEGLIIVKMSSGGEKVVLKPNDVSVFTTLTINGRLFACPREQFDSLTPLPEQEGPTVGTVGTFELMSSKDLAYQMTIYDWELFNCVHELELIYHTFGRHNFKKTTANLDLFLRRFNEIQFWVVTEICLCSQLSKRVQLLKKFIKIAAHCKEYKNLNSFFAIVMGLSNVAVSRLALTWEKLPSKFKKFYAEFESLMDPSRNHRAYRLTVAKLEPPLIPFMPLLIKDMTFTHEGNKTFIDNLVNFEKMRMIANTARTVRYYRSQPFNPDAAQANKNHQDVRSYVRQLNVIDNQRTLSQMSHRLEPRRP

Take `Brc1c(Br)c(Br)c2n[nH]nc2c1Br`: the Potency result in [1], in experiment [2], in experiment [4] and in [5] was “inactive” in each case. Also, the results for the Potency in experiment [3] and in [6] were 55.9 µM (active) and 15.6 µM (active), respectively.

`CCOC(=O)C1=C(C)NC(C)=C(C(=O)OCC)C1c1c(F)c(F)c(F)c(F)c1F`: the Potency entry in experiment [4] and in experiment [5] was “inactive” throughout. Also, the Potency in experiment [6] was 44.1 µM (active).

On to `COc1ccc(Br)cc1S(=O)(=O)NC(=O)/C=C/c1ccccc1Cc1ccc2ccccc2c1`, for which the activity in experiment [7] is 3.65%; in [9] it was -14.5%; in experiment [10] it was 0.509%. Besides, the activity change, negative = inhibition in [8] is -3.05%.

Consider `O=C1NCc2c1c1c3ccccc3[nH]c1c1[nH]c3ccccc3c21`, for which the activity in experiment [7] is -23.6%; in experiment [9] it was -25.9%; in experiment [10], -28.7%. For the same molecule, the Potency in [8] was 17.2 µM (active).

In the case of `COc1ccc(NC(=O)/C=C/c2ccc(Cl)cc2)cc1`, the activity in [7] is -21.5%; in experiment [9], -60.9%; in experiment [10] it was -10.5%. In addition, in [8], the Potency was 24.3 µM (active).

As to `N#C/C(=C\c1ccc(O)c(O)c1)C(=O)c1ccc(O)c(O)c1`, the Potency in experiment [3] was 0.794 µM (active). For the same molecule, the Potency result in experiment [4] was “inactive”. In addition, the activation in experiment [5] was 1.63% [at 17.1 µM, percent relative to cAMP agonist control] (inactive). Besides, in experiment [6], the activity change, negative = inhibition was 16.6% [at 12.7 µM] (inactive). In experiment [11], the outcome was “inactive”.

For the molecule `O=C1C(SCCO)=C(SCCO)C(=O)c2ccccc21`, the Potency entry in experiment [4], in experiment [5] and in experiment [6] was “inactive” in each case. Moreover, the outcome in experiment [12] was “inactive”. Moreover, the activity is -43.3% in experiment [7], -76.1% in [9] and -72.3% in experiment [10]. For the same molecule, the Potency in experiment [8] was 4.85 µM (active).

Consider `CC[C@@H](C)[C@H]1O[C@]2(CC[C@@H]1C)C[C@@H]1C[C@@H](C/C=C(\C)[C@@H](O[C@H]3C[C@H](OC)[C@@H](O[C@H]4C[C@H](OC)[C@@H](O)[C@H](C)O4)[C@H](C)O3)[C@@H](C)/C=C/C=C3\CO[C@@H]4[C@H](O)C(C)=C[C@@H](C(=O)O1)[C@]34O)O2`, for which, in experiment [13], the outcome was “inactive”. Further, the Potency in experiment [14] is 0.0058 µM (active).

For `NO`, the activity is 3.62% in experiment [7], -5.7% in experiment [9] and 4.25% in [10]. For the same molecule, in experiment [8], the activity change, negative = inhibition is -5.54%.

As to `CC(C(=O)O)c1ccc(C(=O)c2cccs2)cc1` (centres undefined), the outcome in experiment [13] was “inactive”.

Take `CC(=O)[C@]1(O)Cc2c(O)c3c(c(O)c2[C@@H](O[C@H]2C[C@H](N)[C@H](O)[C@H](C)O2)C1)C(=O)c1c(O)cccc1C3=O`: the Potency entry in [3] and in experiment [6] was “inactive” each time. Moreover, the Potency in [4] was 70.6 µM (active); in [5] it was 79.3 µM (active).

For the molecule `Oc1ccccc1O`, the activity in experiment [7] is 160%; in experiment [9], -3.91%; in experiment [10], 8.37%. Moreover, the activity change, negative = inhibition in [8] was -2.32%.

For the molecule `CCCCCCOc1ccccc1C(N)=O`, the outcome in experiment [13] was “inactive”.

As to `COc1cc(OC)c(/C=C2/C(=O)Nc3ccccc32)c(OC)c1`, the activity in [7] is -23%; in experiment [9] it was -28.2%; in experiment [10], -34.5%. Also, the Potency in [8] is 27.3 µM (active).

With `O=C(O)CNC(=O)C(CS)Cc1ccccc1` (centres undefined), the activity in [7] amounted to 9.44%; in [9] it was 2.86%; in experiment [10], 8.57%. The activity change, negative = inhibition in [8] came out at 4.59%.

Take `CN1CCc2cccc3c2C1Cc1ccc(O)c(O)c1-3` (centres undefined): the figures for the activity in [7], in experiment [9] and in experiment [10] were 5.12%, 0.623% and 3.44%, respectively. In experiment [8], the activity change, negative = inhibition was found to be 3.98%.

`O=C1O/C(=C/Br)CCC1c1cccc2ccccc12` (centres undefined): the Potency result in experiment [4] and in experiment [5] was “inactive” each time. Further, the Potency in [6] is 49.4 µM (active).

Regarding `C[S+](CC[C@H](N)C(=O)O)C[C@H]1O[C@@H](n2cnc3c(N)ncnc32)[C@H](O)[C@@H]1O` (some centres undefined), the outcome in [15], in experiment [16], in [17] and in experiment [18] was “inactive” throughout.
